Whole data set: some 33,000 sequences, median “E-score (-0.5 to 0.5)” near -0.056, cut for the highest 2% near 0.38. The sample holds the highest values, similar sequences and a random draw of the others, so the mix is not that of the screen.
These sequences were tested against Stb4 (UniProt P50104) (assay: PBM E-score (8-mer binding enrichment) (E-score (-0.5 to 0.5)); higher = stronger / more preferred TF binding). Settings: protein concentration: 200 nM; construct: GST-DNA-binding domain.
Summary of the method: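 E-scores (a modified Wilcoxon-Mann-Whitney statistic) were assigned by the Universal PBM Analysis Suite to every ungapped eight-base word pooled with its reverse complement. The input came from universal all-10-mer Agilent arrays made double-stranded by primer extension and probed with GST-tagged yeast transcription factors at about 100-200 nM. Fluorescent anti-GST detected bound protein, and masliner normalised the scans.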

Sequence of UniProt P50104 (P50104 whole entry, the tested form may be a part): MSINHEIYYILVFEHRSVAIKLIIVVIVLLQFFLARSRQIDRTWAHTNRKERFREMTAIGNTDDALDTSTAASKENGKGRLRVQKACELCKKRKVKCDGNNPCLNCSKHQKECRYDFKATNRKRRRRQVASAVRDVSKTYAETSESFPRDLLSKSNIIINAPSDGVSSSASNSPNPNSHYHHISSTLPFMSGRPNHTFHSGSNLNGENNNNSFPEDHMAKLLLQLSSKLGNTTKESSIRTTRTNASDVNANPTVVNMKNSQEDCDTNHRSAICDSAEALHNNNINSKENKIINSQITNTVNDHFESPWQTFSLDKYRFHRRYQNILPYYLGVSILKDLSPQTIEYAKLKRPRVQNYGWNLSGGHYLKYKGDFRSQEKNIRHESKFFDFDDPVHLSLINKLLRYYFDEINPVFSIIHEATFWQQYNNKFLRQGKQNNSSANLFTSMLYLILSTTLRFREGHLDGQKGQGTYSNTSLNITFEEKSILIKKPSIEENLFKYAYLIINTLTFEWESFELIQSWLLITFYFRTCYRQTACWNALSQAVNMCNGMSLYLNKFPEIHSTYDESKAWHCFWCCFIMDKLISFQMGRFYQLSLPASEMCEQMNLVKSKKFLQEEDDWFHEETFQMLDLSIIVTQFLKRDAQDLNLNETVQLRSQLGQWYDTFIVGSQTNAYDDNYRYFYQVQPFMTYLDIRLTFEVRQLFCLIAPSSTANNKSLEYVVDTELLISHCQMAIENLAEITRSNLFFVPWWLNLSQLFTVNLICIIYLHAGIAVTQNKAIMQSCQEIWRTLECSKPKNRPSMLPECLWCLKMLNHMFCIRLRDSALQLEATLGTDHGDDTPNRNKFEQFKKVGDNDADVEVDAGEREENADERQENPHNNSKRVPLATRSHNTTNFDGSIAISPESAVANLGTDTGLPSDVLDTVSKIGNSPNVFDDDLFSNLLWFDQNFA

| Sequence | PBM E-score |
| --- | --- |
| AACAGGAA | -0.219 |
| TGAGTGAA | -0.295 |
| CGGAAAGA | 0.407 |
| ACTTTCCT | -0.22 |
| AAAGGAGT | 0.0609 |
| ACCCCGAG | 0.333 |
| CAGAAGTC | -0.174 |
| ACTTCCTG | -0.0685 |
| ATTAGTAA | 0.076 |
| ACGAGCGC | -0.0806 |
| CCGAGCGC | 0.44 |
| CTTCGTCA | -0.177 |
| GGGGTTTA | -0.0416 |
| GATCCGGA | 0.421 |
| AAAGCCAG | -0.246 |
| AGGATAGC | 0.206 |
| AACGGATA | 0.439 |
| GCGGATGA | 0.304 |
| CGTTAGCA | -0.0245 |
| TCCGAGGA | 0.453 |
| CTCCGAAG | 0.413 |
| CCTCCGAC | 0.209 |
| CTCGAGAG | -0.201 |

| Sequence | PBM E-score |
| --- | --- |
| ATATCGGC | 0.316 |
| GCGAGCCC | -0.0138 |
| CCCGAATA | 0.397 |
| ACCCGGGA | 0.378 |
| AGGCTAGC | -0.217 |
| GACGAAAA | 0.0557 |
| CTGGAGCA | -0.262 |
| ATTACACA | -0.13 |
| TAAATGGA | -0.104 |
| CTTCGGGC | 0.291 |
| CTCCGATA | 0.275 |
| ACGCTCCA | -0.0409 |
| CTAGGAAC | -0.00703 |
| CCGAAACA | 0.364 |
| GAGTCGGC | 0.223 |
| TCTCGTAA | 0.00218 |
| CTATCCAA | -0.268 |
| CCGATAAG | 0.269 |
| CAATCTGA | -0.0386 |
| TAGTGAAA | -0.178 |
| ACCATACC | 0.044 |
| GCTCGGTA | 0.416 |
| CGGTCCCC | 0.141 |

| Sequence | PBM E-score |
| --- | --- |
| AACCCGCA | 0.156 |
| CCATAAGG | -0.314 |
| GAACGGAA | 0.346 |
| CGGTAAAA | 0.346 |
| AGTCGGAA | 0.451 |
| CAGCTCCA | -0.265 |
| GCGACGGA | 0.245 |
| GCGCGACC | -0.0286 |
| GTCCGGAA | 0.373 |
| GAACCGAC | 0.286 |
| CGTCCCAA | -0.155 |
| CTCGGCAA | 0.458 |
| ATCGGAAT | 0.434 |
| CGGGTAGA | 0.389 |
| CGAGTAAA | 0.143 |
| ACAGTCAG | -0.0929 |
| CACGGACC | 0.114 |
| CTCCGGGC | 0.131 |
| AAAGGCGA | -0.0639 |
| CAGGATTA | 0.00923 |
| ATTCGGCA | 0.438 |
| GGCCCGGA | 0.402 |
| TAAGAGAA | -0.344 |

| Sequence | PBM E-score |
| --- | --- |
| ATTGGCTG | -0.167 |
| ATTATCTC | 0.0642 |
| ATCCGGTC | 0.302 |
| ACCTTCCT | -0.342 |
| AAGATCCG | 0.41 |
| CCGAATTC | 0.398 |
| CGGATCCC | 0.38 |
| ATCCGATG | 0.437 |
| GAGCATCA | -0.181 |
| CGGAACCG | 0.407 |
| TATTCCCA | 0.0571 |
| ACTCGGCG | 0.326 |
| CGGTGGTA | 0.0785 |
| ACCTCGTC | -0.0708 |
| ATTCCGGC | 0.354 |
| GCACGGGA | 0.305 |
| GCCCAGGA | -0.0894 |
| CCGGTCAC | 0.108 |
| AATGATTG | -0.164 |
| CTCCATTA | -0.148 |
| ACGGATAT | 0.407 |
| AAGTTCGA | 0.0503 |
| ATCCTCGA | -0.25 |

| Sequence | PBM E-score |
| --- | --- |
| GGGGCCGA | 0.174 |
| GTTTGCAA | -0.113 |
| ACTTCCCG | 0.354 |
| AAGGGAGC | -0.0979 |
| CAGTTCCG | 0.364 |
| AGAATGGC | -0.0824 |
| GCGAAAGA | -0.166 |
| GAGTCCCA | 0.116 |
| ACGTTCCC | 0.11 |
| CGTAGGGC | -0.195 |
| ATCCGGAC | 0.336 |
| CTCGGGGA | 0.349 |
| TCTCGGAA | 0.479 |
| CCGAAAAA | 0.434 |
| GCCTCGAA | -0.0521 |
| ATCGACGC | -0.126 |
| TTGATCAA | -0.205 |
| GGCCTAAA | -0.102 |
| GTGCCGAA | 0.441 |
| CCTCGAAA | -0.27 |
| ACGATTCC | 0.06 |

Source: the supplement of paper PMC3334620
